# Laboratory results reported in PubChem BioAssay.
# The source made the active and inactive calls. Unless noted, the rule behind the calls is not given here.
# Columns and labels:
# [1] = system: Wnt5a (protein binding on small-molecule microarray); assay: Wnt5a binders on small-molecule microarray, primary screen, biophysical, 635/667 nm fluorescence (AID 1142); settings: 635 nm fluorescence, higher = more signal;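 note: fluorescence read at 667 nm with signal to noise per printed feature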
# [2] = cell viability in Huh7 cells, primary screen, cytotoxicity control for HCV replication inhibitor project, CellTiter-Glo luminescence, basal, 48 h (AID 1143); settings: Huh7 HCV replicon, higher = more signal, called active from +8 up or from −8 down;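 note: Huh7 hepatoma cells carrying a hepatitis C replication reporter with no stimulus; test concentration not given here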
# [3] = P. aeruginosa biofilm formation inhibitors, primary screen, PAO1 strain, BacTiter-Glo luminescence, LB-PBS (AID 1144); settings: 12 h, higher = more signal
# [4] = CREB reporter modulators without forskolin, primary screen, cell-based, PC12, CRE-LacZ reporter, unstimulated (AID 1145); settings: no forskolin, luminescence, 4.5 h, higher = more signal, called active from +8 up or from −8 down
# [5] = CREB reporter modulators under forskolin, primary screen, cell-based, PC12, CRE-LacZ reporter, forskolin-stimulated (AID 1146); settings: luminescence, 4.5 h, higher = more signal, called active from +8 up or from −8 down;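 note: PC12 cells with 6xCRE LacZ reporter stimulated by forskolin 10 µM; beta-galactosidase reporter signal reflecting CREB driven transcription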
# [6] = biological target: Streptavidin (Streptomyces avidinii) (UniProt P22629); assay: streptavidin binders on small-molecule microarray, primary screen, artefact control for SMM compound annotation, biophysical, 635/667 nm fluorescence (AID 1147); settings: streptavidin binding, higher = more signal;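 note: signal reflects streptavidin binding to arrayed compounds as a control protein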
# Sequence of Streptavidin (Streptomyces avidinii) (P22629 whole entry, looked up): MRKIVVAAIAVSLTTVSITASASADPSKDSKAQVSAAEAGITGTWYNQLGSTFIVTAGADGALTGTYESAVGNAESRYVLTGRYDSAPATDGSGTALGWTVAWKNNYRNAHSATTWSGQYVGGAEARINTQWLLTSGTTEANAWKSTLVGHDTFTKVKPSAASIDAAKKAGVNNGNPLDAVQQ
# [7] = small-molecule binders of probe aInhba, primary screen, biochemical, small-molecule microarray, 635/667 nm fluorescence (AID 1148); settings: higher = more signal;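 note: score merges 667nm spot fluorescence with signal-to-noise for antibody binding to printed compounds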
# Torsin-1A (Homo sapiens) [8] = biological target: Torsin-1A (Homo sapiens) (UniProt O14656); assay: torsin A binders from cell lysate, primary screen, small-molecule microarray, wild-type, 635/667 nm (AID 1149); settings: COS7 hTOR1A-WT lysate, 635 nm fluorescence, higher = more signal
# Sequence of Torsin-1A (Homo sapiens) (O14656 whole entry, looked up): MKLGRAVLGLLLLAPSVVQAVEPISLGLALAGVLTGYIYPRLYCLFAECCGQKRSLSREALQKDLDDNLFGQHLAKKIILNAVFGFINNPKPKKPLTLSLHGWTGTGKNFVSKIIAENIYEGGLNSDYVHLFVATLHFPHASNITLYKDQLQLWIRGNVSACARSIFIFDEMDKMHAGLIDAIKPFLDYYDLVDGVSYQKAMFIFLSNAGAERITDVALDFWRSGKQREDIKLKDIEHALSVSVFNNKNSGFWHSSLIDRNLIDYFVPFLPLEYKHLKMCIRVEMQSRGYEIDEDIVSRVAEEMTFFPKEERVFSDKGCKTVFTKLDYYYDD
# Torsin-1A (Homo sapiens) [9] = biological target: Torsin-1A (Homo sapiens) (UniProt O14656); assay: small-molecule binders of mutant TOR1A in lysate, primary screen, cell lysate, small-molecule microarray, COS7 lysate, 635/667 nm fluorescence (AID 1150); settings: COS7 hTOR1A mutant lysate, 635 nm fluorescence, higher = more signal;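 note: score pools 667 nm emission and signal to noise measuring lysate protein binding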
# [10] = system: Sonic hedgehog protein (Shh); assay: small-molecule binders of Shh protein, primary screen, biochemical, small-molecule microarray, 635/667 nm fluorescence (AID 1151); settings: small-molecule microarray binding, 635 nm fluorescence; higher = more signal;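 note: Shh protein binding to compounds spotted on small-molecule microarray slides; score combines spot fluorescence intensity with signal-to-noise across triplicate slides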
smiles,measurement,setting,value
COc1cc(COC(C)=O)ccc1OC(C)=O,composite z-score,[1],1.27
same,z-score,[2],-1.68 (inactive)
same,z-score,[3],-1.48 (inactive)
same,z-score,[4],1.42 (inactive)
same,z-score,[5],68.7 (active)
same,composite z-score,[6],-0.114
same,composite z-score,[7],0.257
same,composite z-score,Torsin-1A (Homo sapiens) [8],0.343
same,composite z-score,Torsin-1A (Homo sapiens) [9],0.141
same,composite z-score,[10],0.857
C=C(CCCC)/C(=C/C[C@H](OC(C)=O)c1ccccc1OCCO)c1cc(C(=O)OC)ccc1OC,composite z-score,[1],0.0205
same,z-score,[2],-3.83 (inactive)
same,z-score,[3],0.437 (inactive)
same,z-score,[4],13.3 (active)
same,z-score,[5],-0.671 (inactive)
same,composite z-score,[6],-0.24
same,composite z-score,[7],-0.157
same,composite z-score,Torsin-1A (Homo sapiens) [8],-0.266
same,composite z-score,Torsin-1A (Homo sapiens) [9],-0.174
same,composite z-score,[10],0.199
C=CCC(OC(C)=O)[C@@H]1[C@@H](N(Cc2cccc3ccccc23)C(=O)c2ccc(-c3ccccc3)cc2)c2cc(OCCCO)ccc2N1C(=O)c1ccc2ccccc2c1 (stereo not given in full),composite z-score,[1],-0.0128
same,z-score,[2],0.107 (inactive)
same,z-score,[3],-0.815 (inactive)
same,z-score,[4],0.222 (inactive)
same,z-score,[5],0.0667 (inactive)
same,composite z-score,[6],0.486
same,composite z-score,[7],0.0816
same,composite z-score,Torsin-1A (Homo sapiens) [8],-0.219
same,composite z-score,Torsin-1A (Homo sapiens) [9],-0.0217
same,composite z-score,[10],0.711
C=CCC(OC(C)=O)[C@@H]1[C@@H](N(Cc2ccc(-c3cccc(C(F)(F)F)c3)o2)C(=O)c2ccc(C)cc2)c2cc(OCCCO)ccc2N1C(=O)Cc1ccc2ccccc2c1 (stereo not given in full),composite z-score,[1],-0.125
same,z-score,[2],-0.0329 (inactive)
same,z-score,[3],-0.568 (inactive)
same,z-score,[4],-1.1 (inactive)
same,z-score,[5],-0.0977 (inactive)
same,composite z-score,[6],-0.269
same,composite z-score,[7],-0.024
same,composite z-score,Torsin-1A (Homo sapiens) [8],-0.563
same,composite z-score,Torsin-1A (Homo sapiens) [9],-0.702
same,composite z-score,[10],0.223
COc1ccc([Si](C)(C)[C@H]2[C@H](CC(=O)N3Cc4ccccc4C[C@H]3CO)O[C@@]3(C(=O)N(Cc4cccc(N5CCC5=O)c4)c4ccccc43)[C@@H]2C)cc1,composite z-score,[1],0.512
same,z-score,[2],-3.64 (inactive)
same,z-score,[3],0.187 (inactive)
same,z-score,[4],7.57 (inactive)
same,z-score,[5],-0.86 (inactive)
same,composite z-score,[6],-0.0369
same,composite z-score,[7],0.0183
same,composite z-score,Torsin-1A (Homo sapiens) [8],0.906
same,composite z-score,Torsin-1A (Homo sapiens) [9],0.838
same,composite z-score,[10],1.74
COCCCNC(=O)[C@@H]1c2ccccc2C(=O)N(Cc2ccccc2Cl)[C@H]1c1ccc(CO)cc1,composite z-score,[1],-0.0355
same,z-score,[2],-0.0743 (inactive)
same,z-score,[3],0.66 (inactive)
same,z-score,[4],-0.179 (inactive)
same,z-score,[5],-0.268 (inactive)
same,composite z-score,[6],0.128
same,composite z-score,[7],0.326
same,composite z-score,Torsin-1A (Homo sapiens) [8],0.494
same,composite z-score,Torsin-1A (Homo sapiens) [9],0.857
same,composite z-score,[10],0.861
C=CCC(OC(C)=O)[C@@H]1[C@@H](N(Cc2cc3ccccc3o2)C(=O)c2cccc3ccccc23)c2cc(OCCCO)ccc2N1C(=O)c1ccc(-c2ccccc2)cc1 (stereo not given in full),composite z-score,[1],0.15
same,z-score,[2],-1.82 (inactive)
same,z-score,[3],0.861 (inactive)
same,z-score,[4],1.38 (inactive)
same,z-score,[5],-0.654 (inactive)
same,composite z-score,[6],0.111
same,composite z-score,[7],-0.196
same,composite z-score,Torsin-1A (Homo sapiens) [8],0.736
same,composite z-score,Torsin-1A (Homo sapiens) [9],0.223
same,composite z-score,[10],0.464
